Max activity data for 38 compounds are collected here from PubChem BioAssay AID743446 (Broad Institute, 2014).

SMILES strings stand for the structures. Measured potencies and affinities stand elsewhere. A number with no mark means an inactive call. How the calls were made is not given here.

The nature of the assay: HEK293 cell cytotoxicity, dose response, cytotoxicity control, plate reader, cherry-picked samples (AID 743446). Conditions: stronger effect = lower value; at 26 µM unless noted.
In the case of `COCCn1c(C)cc(C(=O)CSc2nnnn2C2CCCC2)c1C`, the max activity is 21%.

`O=C(Nc1ccc(N2CCOCC2)cc1)c1cnccn1`: the max activity was -6.24% [at 3 µM]. For the compound `O=C(COC(=O)c1ccccc1C(=O)c1ccc(Cl)c([N+](=O)[O-])c1)NC1CC1`, the max activity was 8.38% [at 6 µM]. Take `COc1ccc(S(=O)(=O)N2CCCCN3[C@H](CO)[C@H](c4ccc(-c5cccnc5)cc4)[C@@H]3C2)cc1`: the max activity is -10.9% [at 12 µM]. Take `Cc1ccc2nc(-c3ccccc3)nn2c1`: the max activity was 68.6% [at 3 µM]. Consider `Cc1cnc(NC(=O)c2sc3ccccc3c2Cl)s1`, for which the max activity was 35.5% [at 6 µM].

For the compound `O=C(COc1ccc2ccccc2c1)Nc1nccs1`, the max activity was 38.6% [at 0.195 µM]. For the compound `CCCc1nc(SCC(=O)N2CCC(Cc3ccccc3)CC2)c2c(=O)n(C)c(=O)n(C)c2n1`, the max activity was 11.8% [at 0.05 µM]. The value for `O=C(Nc1cccc(C(=O)O)c1)Nc1ccccc1Cl` was -26.9% [at 6 µM].

Take `Cc1ccccc1N=CC1=C(O)c2ccccc2C1=O`: the max activity was 12.1% [at 0.05 µM]. As for `C[C@H](CO)N1C[C@H](C)[C@@H](CN(C)CC2CCOCC2)Oc2ncc(Br)cc2C1=O`, the max activity was 4.11%.

For `C[C@H]1CN([C@@H](C)CO)C(=O)c2cccc(NC(=O)NC3CCCCC3)c2O[C@@H]1CN(C)Cc1ccc(C(F)(F)F)cc1`, the max activity was 27.3% [at 12 µM]. The same measure for `CCCCCc1ccc(-c2ccc(C(=O)O)cc2)nc1`: 34.4% [at 0.8 µM]. On to `O=C(C[C@H]1C=C[C@@H](NC(=O)C2CCC2)[C@H](CO)O1)NCCCN1CCOCC1`, for which the max activity was -15.9% [at 1.6 µM]. As to `C=CCN1CCN(C(=O)CCCc2ccccc2)CC1`, the max activity was 69.3% [at 12 µM]. For the compound `O=C(O)c1ccc(N/N=C/c2c[nH]c3ccccc23)cc1`, the max activity is 10.4% [at 3 µM]. The same measure for `Nc1c(C(=O)Nc2cccc(C(=O)O)c2)sc2nc3c(cc12)CCCC3`: -12.6% [at 0.1 µM]; for `Cc1ccc(NC(=O)c2ccc3c(c2)OCCO3)cc1C`: 32.4% [at 0.38 µM]; for `O=C(Nc1ccc(N2CCOCC2)c(S(=O)(=O)Nc2ccccc2Cl)c1)c1ccc(F)cc1`: -18.2% [at 0.1 µM]. In the case of `Cc1ccccc1S(=O)(=O)N1[C@H](C#N)[C@H](c2ccc(C#CC3CCCCC3)cc2)[C@H]1CO`, the max activity is 29.2% [at 3 µM].

Regarding `O=C(O)c1c2c(nc3ccccc13)/C(=C/c1ccc(O)cc1)CC2`, the max activity is 22.6%.

For the compound `O=C(NCCc1ccccc1)c1ccc2c(c1)OCCO2`, the max activity was 15.3% [at 0.195 µM]. The value for `CSc1ccc(NC(=O)Nc2cc(C)ccn2)cc1` was 12.9% [at 0.05 µM].

`O=C(NCCOc1ccccc1)[C@@H]1CCCN1C(=O)c1cccs1`: the max activity is -12.7% [at 0.05 µM]. With `Cc1cc(-c2nc3cc(F)ccc3s2)ccc1N`, the max activity is 28.1% [at 1.6 µM].

Take `Clc1ccc(-n2ncc3c(N4CCCC4)ncnc32)cc1`: the max activity is 13.4%. With `CC(C)C(=O)N1CCN(c2ccc(NC(=O)COc3ccccc3[N+](=O)[O-])cc2)CC1`, the max activity was -46.9%. Consider `Cc1noc(C)c1S(=O)(=O)Nc1ccc2c(c1)C(=O)N([C@H](C)CO)C[C@H](C)[C@H](CN(C)C(=O)Nc1ccc(F)cc1)OCCCC[C@@H](C)O2`, for which the max activity is 16.1% [at 0.1 µM]. With `Cc1ccc(-c2cnn3c(N4CCOCC4)cc(C)nc23)cc1`, the max activity is 35.7% [at 0.38 µM]. Regarding `COc1ccc(S(=O)(=O)N2CCN(C(=O)c3ccc(C)o3)CC2)cc1`, the max activity is 29.4% [at 0.195 µM].

On to `Cc1ccc(-c2noc(-c3cccs3)n2)cc1`, for which the max activity was 22.5% [at 12 µM]. For `Cc1ccc(C(=O)NC2CCCCCCC2)c(Cl)c1`, the max activity was -18.7% [at 0.38 µM]. As for `Cc1ccc(NC(=O)c2ncn(CC(=O)NCc3ccc4[nH]ccc4c3)n2)cc1C`, the max activity was 8.88%. `COc1ccc(CCNC(=O)C2CCN(S(=O)(=O)c3ccc(Cl)cc3)CC2)cc1OC`: the max activity was -15% [at 0.05 µM]. In the case of `C[C@H]1CN([C@@H](C)CO)C(=O)c2cc(C#CCc3ccccc3)cnc2O[C@H]1CN(C)Cc1ccccc1`, the max activity is 13.9% [at 3 µM]. `COCCOc1cc(NCc2ccccc2)c2ncn(C(C)C)c2c1`: the max activity was -9.83% [at 0.1 µM]. Take `Cn1cccc1C(=O)OCC(=O)Nc1ccc2c(c1)OCCO2`: the max activity is -17.1%.

Consider `CCc1nc(Sc2nnnn2-c2ccccc2)c2c3c(sc2n1)CCCC3`, for which the max activity is -13.3%.
